PubChem BioAssay (NCI)
The panel holds about 83,000 compounds, 20% with a hit somewhere; the sample as a whole holds those more often.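 Plates (96-well) were seeded with cells, treated with compound at one concentration, and incubated for 48 hours before percent growth was determined.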 Active and inactive are the calls of the source. How the source made its calls: active means growth percent below 10; inactive means the rest.

Assays:
Assay in all cases: NCI-60 one-dose screen, 48 h (100 = growth as untreated, 0 = no growth, -100 = all killed)
Details in all cases: 10 µM
786-0 renal = tested on: 786-0 renal
SN12C renal = tested on: SN12C renal
TK-10 renal = tested on: TK-10 renal
ACHN renal = tested on: ACHN renal
CAKI-1 renal = tested on: CAKI-1 renal
A498 renal = tested on: A498 renal
RPMI-8226 leukemia = tested on: RPMI-8226 leukemia
OVCAR-8 ovarian = tested on: OVCAR-8 ovarian
OVCAR-5 ovarian = tested on: OVCAR-5 ovarian
OVCAR-4 ovarian = tested on: OVCAR-4 ovarian
SK-OV-3 ovarian = tested on: SK-OV-3 ovarian
OVCAR-3 ovarian = tested on: OVCAR-3 ovarian
NCI/ADR-RES ovarian = tested on: NCI/ADR-RES ovarian
T-47D breast = tested on: T-47D breast
BT-549 breast = tested on: BT-549 breast
MDA-MB-435 melanoma = tested on: MDA-MB-435 melanoma
MCF7 breast = tested on: MCF7 breast
HCT-116 colon = tested on: HCT-116 colon
HCC-2998 colon = tested on: HCC-2998 colon
KM12 colon = tested on: KM12 colon

Measured: growth

C[C@H]1[C@@H](CC(=O)N[C@@H](Cc2coc3ccccc23)B(O)O)O[C@@H]2OC3(C)CC[C@H]4[C@H](C)CC[C@@H]1[C@@]24OO3
inactive: 786-0 renal 16.5% | TK-10 renal 16.5% | ACHN renal 13.2% | CAKI-1 renal 25.2% | A498 renal 36.6% | OVCAR-4 ovarian 18.3% | NCI/ADR-RES ovarian 27.6% | MCF7 breast 12%
active: SN12C renal -78.6% | RPMI-8226 leukemia -7.66% | OVCAR-8 ovarian -6.75% | OVCAR-5 ovarian -57.1% | SK-OV-3 ovarian -22.9% | OVCAR-3 ovarian -14.9% | T-47D breast -27.7% | BT-549 breast -92% | MDA-MB-435 melanoma -53.8% | HCT-116 colon -85.3% | HCC-2998 colon -97.2% | KM12 colon -20.4%

CC[C@]12C=CCN3CC[C@@]4(c5ccc(OC)cc5N(C)[C@H]4[C@@](O)(C(=O)OC)[C@@H]1OC(=O)CCCC[P+](c1ccc(OC)cc1)(c1ccc(OC)cc1)c1ccc(OC)cc1)[C@@H]32
inactive: NCI/ADR-RES ovarian 84.3%
active: 786-0 renal -92.9% | SN12C renal -95.3% | TK-10 renal -88.2% | ACHN renal -49.2% | CAKI-1 renal -78.5% | A498 renal -54.7% | RPMI-8226 leukemia -68.8% | OVCAR-8 ovarian -90.2% | OVCAR-5 ovarian -98.6% | OVCAR-4 ovarian -37.7% | SK-OV-3 ovarian -82.5% | OVCAR-3 ovarian -71.8% | T-47D breast -46.6% | BT-549 breast -96.7% | MDA-MB-435 melanoma -88.5% | MCF7 breast -82.6% | HCT-116 colon -94.9% | HCC-2998 colon -88.4% | KM12 colon -68.8%

C[C@H]1[C@H](OC(=O)CCC(=O)N(CCCc2cn(-c3ccc(CN4CCOCC4)cc3)nn2)CCNc2ccnc3cc(Cl)ccc23)O[C@@H]2OC3(C)CC[C@H]4[C@H](C)CC[C@@H]1[C@@]24OO3
active: 786-0 renal -65% | RPMI-8226 leukemia 3.71% | BT-549 breast 5.43% | HCT-116 colon -8.13%
inactive: SN12C renal 23.2% | TK-10 renal 48.8% | ACHN renal 23.1% | CAKI-1 renal 21.4% | A498 renal 93.6% | OVCAR-8 ovarian 19.4% | OVCAR-5 ovarian 42.1% | OVCAR-4 ovarian 45.9% | SK-OV-3 ovarian 74.2% | OVCAR-3 ovarian 38.3% | NCI/ADR-RES ovarian 26.1% | T-47D breast 25.4% | MDA-MB-435 melanoma 18.4% | MCF7 breast 11.2% | HCC-2998 colon 40.1% | KM12 colon 24.7%

CC1=C(CCC=O)C2=C(C)C3(CC3)[C@@](C)(O)C(=O)C2=C1
active: 786-0 renal -48.9% | SN12C renal -82.3% | TK-10 renal -91.6% | ACHN renal -100% | CAKI-1 renal -100% | A498 renal -56.8% | RPMI-8226 leukemia 1.91% | OVCAR-8 ovarian -73.4% | OVCAR-5 ovarian -95.8% | OVCAR-4 ovarian -97.4% | SK-OV-3 ovarian -62% | OVCAR-3 ovarian -77.6% | NCI/ADR-RES ovarian -43.5% | T-47D breast -41.3% | BT-549 breast -23% | MDA-MB-435 melanoma -88.8% | MCF7 breast -44.2% | HCT-116 colon -63.9% | HCC-2998 colon -91.6% | KM12 colon -72.9%

O=C([Se]C1C=CCCC1)c1ccc(C(=O)[Se]C2C=CCCC2)s1 (stereo not given)
active: 786-0 renal -92.7% | SN12C renal -81.8% | TK-10 renal -80.9% | ACHN renal -67% | CAKI-1 renal -61.6% | RPMI-8226 leukemia -43.1% | OVCAR-8 ovarian -97.6% | OVCAR-5 ovarian -89.2% | OVCAR-4 ovarian -95.3% | SK-OV-3 ovarian -97.5% | OVCAR-3 ovarian -92.4% | NCI/ADR-RES ovarian -81.4% | T-47D breast -48.1% | BT-549 breast -65.7% | MDA-MB-435 melanoma -61.2% | MCF7 breast -37.1% | HCT-116 colon -43.1% | HCC-2998 colon -67.8% | KM12 colon -64.9%
inactive: A498 renal 20.6%

COc1cc2cc(C(=O)N3C[C@@H](CCl)c4c3cc(OC(=O)N3CCN(C(=O)CCC(=O)N5CCN(C)CC5)[C@@H]5CSSC[C@@H]53)c3ccccc43)[nH]c2c(OC)c1OC
active: 786-0 renal -80.9% | SN12C renal -37.7% | TK-10 renal 5.55% | ACHN renal -31.6% | A498 renal -10.8% | RPMI-8226 leukemia 6.09% | OVCAR-8 ovarian -32.1% | OVCAR-5 ovarian -35.6% | OVCAR-4 ovarian -6.42% | SK-OV-3 ovarian 3.05% | NCI/ADR-RES ovarian -56.6% | T-47D breast 1.49% | BT-549 breast -81.3% | MDA-MB-435 melanoma 3.09% | MCF7 breast -92.4% | HCT-116 colon -77.5% | HCC-2998 colon -99.1% | KM12 colon -74.6%
inactive: CAKI-1 renal 13.9% | OVCAR-3 ovarian 16.4%

C#CCCCN(CCNc1ccnc2cc(Cl)ccc12)C(=O)CCC(=O)O[C@@H]1O[C@@H]2OC3(C)CC[C@H]4[C@H](C)CC[C@@H]([C@H]1C)[C@@]24OO3
inactive: 786-0 renal 46.9% | SN12C renal 36.1% | TK-10 renal 50.1% | ACHN renal 29.4% | CAKI-1 renal 41.4% | A498 renal 96% | RPMI-8226 leukemia 24.9% | OVCAR-8 ovarian 17% | OVCAR-5 ovarian 45.1% | OVCAR-4 ovarian 41.3% | SK-OV-3 ovarian 79.3% | OVCAR-3 ovarian 25.7% | NCI/ADR-RES ovarian 16.2% | T-47D breast 27.9% | BT-549 breast 37.3% | MDA-MB-435 melanoma 21.2% | MCF7 breast 14.2% | HCT-116 colon 19.4% | HCC-2998 colon 20.7% | KM12 colon 27.7%
